Source: PubChem (National Center for Advancing Translational Sciences (NCATS))
aSyn yeast inh: qHTS of alpha-syn Inhibitors; Yeast expressing alpha-synuclein, growth rescue, BacTiter-Glo, 24 h; Potency, µM (doses to about 46.1 µM), for inactives: top-dose growth rescue (activation), most hits filed as activators; hit rate 0.14% among 370,000; AID 652106, 2013; note: % of control where 0% means no effect; nearly all actives have a fitted effect of over 65% in size
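Rescue of yeast growth: cells expressing toxic alpha-synuclein, induced in galactose at OD600 0.02, incubated with compound 24 h at 30 C. ATP luminescence quantified growth; inhibitors of toxicity appear as activators.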
Abeta yeast res: qHTS for compounds that reverse cellular toxicity of Amyloid beta (A-beta) peptide in yeast: Primary Screen | yeast expressing A-beta42, growth rescue, OD600, 48 h; response scale: 0% DMSO, 100% iron-clioquinol control | Potency, µM (series often up to 46.1 µM), usual class: activators | hit rate 0.063% among 410,000 | AID 1347071, 2019; note: nearly all actives have a fitted effect of over 55% in size
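Yeast A-beta toxicity model in growth medium with pinned compounds, 48 h at 30 C; growth read as absorbance at 600 nm. Normalized to FeCl3/clioquinol equimolar mix (positive) and DMSO (negative).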
TDP-43 yeast inh: qHTS of TDP-43 Inhibitors; Potency, µM (doses to about 46.1 µM), inactives show top-dose growth rescue (activation), hits mostly activators; TDP-43 expressing yeast growth rescue, BacTiter-Glo, 24 h; hit rate 1.8% among 410,000; AID 652104, 2013; note: % of control where 0% means no effect; nearly all actives have a fitted effect of over 50% in size
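Galactose-induced TDP-43 yeast, OD600=0.02, compound pinned; 24 hr, 30 deg C; BacTiter-Glo luminescence for growth. Inhibitors of TDP-43 toxicity read as activators.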
ClpP mod: qHTS Assay for Activators of ClpP; Potency, µM (series often up to 57.5 µM), for inactives: top-dose activity change, negative = active; hit rate 1.9% among 340,000; purified B. subtilis ClpP, FRET peptide cleavage, 20 min; ATP-dependent Clp protease proteolytic subunit (Bacillus subtilis (strain 168)), P80244; active = well fitted falling curve with a large enough effect; inconclusive = small, poorly fitted or top-dose-only effect; inactive = no such curve, though single readings can be large or run the other way; note: the source files actives as falling curves though it sought activators and does not explain the sign; nearly all actives have a fitted effect of over 65% in size
Target sequence (P80244 whole entry, looked up): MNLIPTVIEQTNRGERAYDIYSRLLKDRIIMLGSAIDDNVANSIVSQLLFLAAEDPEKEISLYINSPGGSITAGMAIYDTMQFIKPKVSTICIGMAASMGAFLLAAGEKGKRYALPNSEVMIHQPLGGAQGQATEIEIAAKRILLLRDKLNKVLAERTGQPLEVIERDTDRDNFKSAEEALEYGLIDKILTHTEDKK
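FRET quenching reversal measured ClpP activation: 10 microg/mL B. subtilis ClpP at pH 8 with the FRET-FV decapeptide, read at 430 nm after 320 nm excitation. The 20-min minus 0-min signal was scaled between DMSO/no-enzyme wells and ADEP (5.8 microM final).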
FUS yeast rescue: qHTS for Suppressors of FUS Proteinopathy: Primary screen using FUS-linked yeast assay. S. cerevisiae FUS-expressing, growth rescue, OD600, 24 h. Potency, µM (doses to about 76.6 µM), most hits filed as activators. hit rate 0.24% among 390,000;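 note: plate controls were DMSO vehicle for no effect and reference control for full effect; nearly all actives have a fitted effect of over 55% in size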
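Read-out: OD at 600 nm after 24hr at 30C, reporting rescue of FUS-induced yeast toxicity. Cells at OD 0.005 in galactose (2%) minimal medium; compounds tested in a dilution series; CP55940 titration from 92uM final as control.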
Mm-Cpn inhibitor: Inhibitors of TCP-1 ring complex (TRiC) of Methanococcus maripaludis (MmCpn): qHTS; hit rate 0.031% among 330,000; Potency, µM (doses to about 76.9 µM), without a hit: top-dose activity, negative = inhibition, hits mostly inhibitors; purified Mm-Cpn ATPase, ADP Transcreener TR-FRET; Chaperonin Mm-Cpn (Methanococcus maripaludis); note: % is set by controls: 0 for no effect and ±100 for the full control effect; nearly all actives have a fitted effect of over 80% in size
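ATPase turnover read by TR-FRET ADP competition (Eu cryptate antibody/ADP-d2, 665/590 nm): 10uM ATP final, 25nM Mm-CPN final, 30 min 37degC after 10-min compound preincubation, pH 7.4 Tris/KCl/MgCl2/DTT buffer.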
The depositor's hits bear a star; i = inactive; ? = inconclusive; · = no result given; [ ] = another dose, or the depositor's remark. Sampled rows, rich in hits. Any-hit rate of the full collection: about 3.6%. Unless noted, calls come from the whole dose curve; as a rule, active = well fitted curve in the direction sought with a large enough effect; inconclusive = small, poorly fitted or top-dose-only effect, or another doubt; inactive = no such curve, though single readings can be large; an effect the other way counts as inactive or inconclusive. Potency is the fitted concentration of half-maximal effect.

SMILES	aSyn yeast inh	Abeta yeast res	TDP-43 yeast inh	ClpP mod	FUS yeast rescue	Mm-Cpn inhibitor
CC(C)(C)C(O)C(Cc1ccccc1Cl)n1cncn1 (stereo not drawn)	14%	i	35µM*	-1%	i	-2%
CC(C)c1nc2sc3c(=O)n(N)cnc3c2c2c1COC(C)(C)C2	3%	i	19%	16µM*	i	0%
COC(=O)c1ccccc1NC(=O)Cn1c(=O)n(-c2cccc(OC)c2)c(=O)c2c(C)c(C(=O)N(C)C)sc21	·	i	-16%	0%	i	·
COc1ccc(-c2cc(C(F)(F)F)nc(SCCC(=O)NCc3ccccc3)n2)cc1	-3%	i	-9%	13µM*	i	0%
CC(C)c1noc(-c2ccccc2OCC(=O)Nc2cccc([N+](=O)[O-])c2)n1	·	i	18%	1%	i	·
CCCC(=O)Nc1nnc(S(=O)(=O)N(C)Cc2ccc(Cl)cc2)s1	·	i	9%	-1%	i	·
CCCC1CCC2(CCCN2CCOC(=O)Nc2ccc(F)cc2)CC1 (stereo not drawn)	·	·	·	·	i	·
N#CC1(C#N)C(c2ccccc2)OC23CCCCC2C1(C#N)C(=N)O3 (stereo not drawn)	0%	i	4%	14µM*	i	0%
O=C(/C=C/c1cccc([N+](=O)[O-])c1)c1ccco1	12%	i	6.3µM*	-2%	i	-1%
CCOC(=O)Cc1c(-c2cccc(Cl)c2)nc2c3ccccc3ccn12	1%	i	13µM*	?	i	·
Cc1ccc(CN2CCCn3nc(C(=O)NCc4cc(C)ccc4C)cc3C2=O)cc1	·	i	?	-1%	i	·
Cc1ccccc1NC(=O)c1sc2nc(N3CCOCC3)c3c(c2c1N)CCCC3	-12%	i	?	4%	i	-3%
CCOc1ccc(-c2cc(C(=O)Oc3ccc(C#N)cc3)no2)cc1	·	i	28%	-17%	i	·
COc1ccc2c(CN(C)c3ccccc3)cc(=O)oc2c1	-18%	i	0%	22µM*	·	-16%
CCNc1nc(C)nc2c1cnn2C	6%	i	-15%	28µM*	i	·
CCCCCCCCN1C(=O)[C@H](CC(=O)NCc2ccc(OC)c(OC)c2)C[C@@]2(C(=O)OC)CC(C)(C)CC=C12	?	i	22µM*	5%	?	·
CCOC(=O)c1ccccc1NC(=O)c1cc2sccc2n1C	5%	i	3%	28µM*	i	?
Cc1ccc(F)cc1C(=O)N1CCCC(c2cc(C(=O)Nc3ccccc3Cl)no2)C1 (stereo not drawn)	26%	i	35µM*	-2%	?	·
CCOC(=O)c1c(NC(=S)NC)sc2c1CC(C)(C)SC2	7%	?	9%	·	i	-7%
CCCc1cc(=O)n2[nH]c(C)cc2n1	4%	i	-4%	32µM*	i	2%
C=CCNCc1ccc(OC)cc1OC	·	·	·	·	i	·
COC(=O)CCN(C(=O)C1CCN(S(=O)(=O)c2c(C)noc2/C=C/c2ccccc2F)CC1)c1ccccc1	·	i	2%	-10%	i	·
O=C(c1cc(-c2ccccc2Cl)on1)N1CCN(C(=O)c2ccco2)CC1	-7%	i	?	0%	i	1%
